Measurements from PubChem BioAssay (NCI).
This is part of a sample that, as a whole, favours compounds with a hit. Of some 83,000 tested, about 20% had one in any assay.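 How to read the values: 0–100, growth inhibition (40 = 60% inhibited); 0, no net growth; -100 to 0, cell death (-40 = 40% of starting cells died; -100 = all dead).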 Values without a mark were called inactive. Calls of active or inactive are those of the source. How the source made its calls: active means growth percent below 10; inactive means the rest.

system: NCI-H460 lung; experiment: NCI-60 one-dose screen, 48 h (100 = growth as untreated, 0 = no growth, -100 = all killed); details: 10 µM unless noted

SMILES | growth
O=c1ccc(N=Nc2ccccc2)ccc1Cl | 98%
CCCCCCn1c(-c2ccc(C(=O)O/N=C(\N)c3ccc(OC)cc3)cc2)nc(-c2ccccc2)c1-c1ccccc1 | -10.3% (active)
COc1ccc(C(=O)C[C@]2(O)C(=O)Nc3c(Cl)ccc(Cl)c32)cc1 | 10.1%
CCCCOc1nc2c(C)cccc2cc1-c1cc(-c2ccc(Cl)cc2)nc(-c2ccc(Cl)cc2)c1 | 103%
CSc1ncccc1C(=O)OCC(=O)Nc1oc(C)c2c(C)n[nH]c(=O)c12 | 108%
O=C(Oc1cccc2ccccc12)Oc1cccc2ccccc12 | 110%
COC(=O)[C@H](C)NC(=O)NC(=O)NC(=O)CI | 104%
C[C@H](C(=O)Nc1ccc(S(N)(=O)=O)cc1)S(=O)(=O)c1ccccc1 | 108%
c1ccc2c(c1)Nc1ccncc1S2 | 100%
COc1ccc(C2CC(c3ccc(Nc4ccnc5cc(Cl)ccc45)cc3)=NN2C=O)cc1 (configuration not stated) | 80.2%
O=C(CS(=O)c1oc(-c2cccs2)nc1S(=O)(=O)c1ccc(Br)cc1)c1ccccc1 (configuration not stated) | 93.6%
O=C(N=c1oc2ccccc2cc1-c1cc2ccccc2[nH]1)Nc1ccc(Cl)cc1 | 99.6%
CCc1cccc2c3c(sc12)C(c1ccc(F)cc1)C(C#N)=C(N)O3 (configuration not stated) | 12.9%
C/C(=C\C(=O)c1ccc(Cl)cc1)c1ccc(Cl)cc1 | 100%
COc1cc(/C=C/c2ccccc2)cc(OC)c1 | 106%
O=C(Nc1ccc(I)cc1F)c1cc(I)ccc1O | 2.89% (active)
CCOc1cccc(NC2=C(Br)C(=O)C(C)=C(C)C2=O)c1 | 100%
Cc1nc(S(=O)(=O)c2ccccc2)c(S(=O)(=O)Cc2ccc([N+](=O)[O-])cc2)o1 | 98.5%
Nc1nc(Cl)cc(=O)n1Cc1ccccc1 | 105%

SMILES | growth
Oc1ccc(C#CCOc2ccccc2)cc1CNCCN(Cc1ccccn1)Cc1ccccn1 | 5.58% (active)
c1ccc(Nc2cc(-c3cccnc3)[nH]n2)cc1 | 111%
CNCCCNc1nc2ccccc2c2c(=O)c3cc(OC)ccc3sc12 | 5.64% (active)
Cc1nc2ccccc2n1CC1C(=O)NC(=O)NC1=O | 111%
COc1ccc(OC)c(/C=C/C(=O)N/N=C/c2ccc(Cl)cc2)c1 | 5.19% (active)
Cc1ccc(S(=O)(=O)Oc2ccc(NC(=O)c3ccc(Cl)cc3)cc2)cc1 | 103%
Nc1nn(C(=O)Nc2ccc(Cc3ccccc3)cc2)c2ccc(Cl)cc12 | 28.9%
CC(=O)CC[C@H]1C(=O)N[C@@H](C(C)C)C(=O)N[C@@H](Cc2cc(O)cc(F)c2)C(=O)N2CCC[C@H](N2)C(=O)O[C@H](/C(C)=C/C=C/C(=O)OC(C)(C)C)C/C=C/C=C/[C@H](O)[C@H](C)[C@H]1O | 13.3%
Cn1cc(-c2cc3ncnc(Nc4ccc(CC(=O)Nc5cc(C(C)(C)C)nn5C)cc4)c3s2)cn1 | 43.5%
Oc1c(I)cc(I)cc1CNCCCN(Cc1ccccn1)Cc1ccccn1 | -57.2% (active)
COc1ccc(/C=C2\Oc3cc(OCCN4CCC(Cc5ccccc5)CC4)ccc3C2=O)cc1OC | 66.5%
CC[C@H](C)C(=O)O[C@H]1CCC=C2C=C[C@H](C)[C@H](CC[C@@H]3CC=CC(=O)O3)[C@H]21 | 99%
Cc1cccc2c(=O)c3c(sc12)c(NCc1ccccc1)nc1ccccc13 | 54.8%
COc1cc(C2CC(c3ccc(N(C)C)cc3)=NN2C(C)=O)cc(OC)c1OC (configuration not stated) | 10.8%
CCCCCCNC(=O)Oc1ccc(/C(=C(\C)c2ccc(Cl)cc2)c2ccc(OCCCN(C)C)cc2)cc1 | 32.7%
N[C@@H](Cc1ccccc1)[C@@H](O)C(=O)NCc1ccc(F)cc1 | 103%
COC(=O)/C=C1\S/C(=N\Nc2ccc([N+](=O)[O-])cc2[N+](=O)[O-])N(C2CCCCC2)C1=O | 35.1%
O=C(O)c1cn(C2CC2)c2cc(N3CCN(C(=O)Nc4nc(-c5ccccc5)cs4)CC3)c(F)cc2c1=O | 5.5% (active)
